Assay results taken from PubChem BioAssay (Tox21).
Inconclusive results are not listed. A call without a number means that no potency is given here. More than one record can exist for a structure, and the calls need not agree. Activity calls are given as the source filed them. Calls follow the shape of the full dose curve.

Test: qHTS assay to identify small molecule antagonists of the sonic hedgehog signaling (Shh) pathway (AID 1259369); also: nearly all actives have a fitted effect of over 45% in size
Settings: NIH/3T3 Gli1-Luc reporter, Shh antagonist, luminescence 24 h; series mostly up to 92.4 µM
Excerpt: U.S. Tox21 Program National Center for Advancing Translational Sciences [NCATS] NIH Chemical Genomics Center [NCGC] U.S. Environmental Protection Agency [EPA] National Institutes of Environmental Health Sciences [NIEHS] National Toxicology Program [NTP] U.S. Food and Drug Administration [FDA] Tox21 Assay Overview: The sonic hedgehog (Shh) pathway is essential for normal embryonic development. Dysregulation of the Shh pathway can cause severe developmental defects in organs. Therefore chemicals that interfere with the pathway are potential developmental toxicants. A cell line designated 3T3Gli1-Luc (DMB/OARSA/CFSAN/FDA, Laurel, MD), a NIH/3T3 derived clone containing stably integrated Gli1-Luc reporter is used to detect chemical interference of the Shh pathway, by changes in the expression of the firefly Luc gene under the control of the Gli1 transcriptional response element. This cell line was used to screen Tox21 libraries for identifying and prioritizing the potential developmental toxicants that interfere Shh pathway. Conditioned medium-stimulated mode was used to screen for chemicals inhibiting Shh signaling.
Tox21 Assay Protocol Summary: 3T3 Gli1-Luc cells were dispensed at 2,000 per well in 5uL of culture medium into white solid bottom 1536-well plates (Greiner Bio-One, Monroe, NC) using a Multidrop Combi (Thermo Scientific, Waltham, MA) dispenser. The assay plates were incubated at 37 C and 5% CO2 for 4hr, and then 23nL of compounds dissolved in DMSO and positive control were transferred using a Pintool station (Wako, San Diego, CA). The compound transfer was followed by the addition of 1ul conditioned medium or assay buffer using two separate tips of Flying Reagent Dispenser (FRD, Aurora Discovery, San Diego, CA). The assay plates were incubated at 37C and 5% CO2 for 24hr. For luciferase read, 4uL of Amplite Luciferase reporter gene assay reagent (AAT Bioquest, Inc. Sunnyvale, CA) was added to each well of the assay plates using FRD and incubated at room temperature for 30min. The luminescence signal was measured using a ViewLux plate reader (Perkin Elmer, Shelton, CT).
Potency is read from the fitted curve at half-maximal effect.

Row | SMILES | Potency
1 | OC1C(O)C(O)C(O)C(O)C1O (stereo not given) | inactive
2 | COc1ccc([N+](=O)[O-])cc1N | inactive
3 | CCNc1ccccc1 | inactive
4 | CN(C)CCOC(=O)COc1ccc(Cl)cc1 | inactive
5 | CCCCCCCCCCO | inactive
6 | C=CCCCCCCCCC(=O)O | inactive
7 | O=C(O)c1cc2ccccc2cc1O | inactive
8 | CC(C)CC(C)O (stereo not given) | inactive
9 | CN/C(=C\[N+](=O)[O-])NCCSCc1csc(CN(C)C)n1 | inactive
10 | O=C(OCC1CCC2OC2C1)C1CCC2OC2C1 (stereo not given) | inactive
11 | O=S(=O)(O)c1ccccc1 | inactive
12 | COc1ccccc1OCC(O)CO (stereo not given) | inactive
13 | NC(=S)NNC(N)=S | inactive
14 | Cc1ccc(C(C)C)c(O)c1 | inactive
15 | C=CC(=O)OCCC(=O)O | inactive
16 | CN(C)c1ccc(O)c2c1C[C@H]1C[C@H]3[C@H](N(C)C)C(=O)C(C(N)=O)=C(O)[C@@]3(O)C(=O)C1=C2O | inactive
17 | Clc1ccccn1 | inactive
18 | O=C1c2ccccc2CCc2ccccc21 | inactive
19 | OCc1cccc(Oc2ccccc2)c1 | inactive
20 | COC(=O)CCCC(=O)OC | inactive

Row | SMILES | Potency
21 | CC(C)(Oc1ccc(CCNC(=O)c2ccc(Cl)cc2)cc1)C(=O)O | inactive
22 | CCCCCCCC=O | inactive
23 | CCc1ccccc1CC | inactive
24 | O=C(O)c1ccc(S(=O)(=O)N(Cl)Cl)cc1 | inactive
25 | CC(C)=CCl | inactive
26 | c1ccc(Oc2ccccc2)cc1 | inactive
27 | COc1ccc(N)c(C)c1 | inactive
28 | CC(=O)CCC=C(C)C | inactive
29 | CC(=O)OCCOC(C)=O | inactive
30 | Cc1ccc(S(=O)(=O)N=C=O)cc1 | 6 µM (active) and inactive
31 | CCCCCCCCCCCCCCCC(=O)OC(C)C | inactive
32 | CC(C)c1cccc(C(C)C)c1 | inactive
33 | O=C(O)Cn1c(=O)n(Cc2ccc(Br)cc2F)c(=O)c2ccc(Cl)cc21 | inactive
34 | c1ccc2c(c1)Cc1ccccc1-2 | inactive
35 | CCCCCC(=O)O | inactive
36 | CC(=O)OC1CC(C)OC(C)O1 (stereo not given) | inactive
37 | C[Si]1(C)O[Si](C)(C)O[Si](C)(C)O[Si](C)(C)O1 | inactive
38 | O=S(=O)(O)c1ccc(N=Nc2c(O)ccc3cc(S(=O)(=O)O)ccc23)cc1 | inactive
39 | O=C(O)/C=C/C(=O)O | inactive
40 | CC1(C)OC[C@@H]2O[C@@]3(C(=O)O)OC(C)(C)O[C@H]3[C@@H]2O1 | inactive
